Measurements: the OligoGym collection
Further: reference of the scale not given here.

What follows are sequences tested against MTG1 (assay: pooled miR-30 sensor sort-seq; sequence = guide strand). Settings: shRNA.
With TAAGTGTTGCATAATTTTCTGC the sensor-assay potency score (higher = more potent) was 0.0697. ATCAGTTCAGTGACCATCGGGA was tested, and the sensor-assay potency score (higher = more potent) was -0.492. Sequence TTGGACATCACAGCTCTGGTGA has a sensor-assay potency score (higher = more potent) of -0.544.

Each sequence was assayed against MTMR14 in the same assay as above. Settings: shRNA.
With TTGTCCACCTTCTCAGAGGAGG the sensor-assay potency score (higher = more potent) was -1.29. Work on TATTTGACTGACAGGTATCGAA yielded a sensor-assay potency score (higher = more potent) of -0.898. In the case of TTTGGAATCACGCTGAAACAGT, the sensor-assay potency score (higher = more potent) is reported as -0.856. TTTGTGATCTGTGTCAAACTGC gave a sensor-assay potency score (higher = more potent) of 0.417. TGACAGGTATCGAAGCAGCTTG showed a sensor-assay potency score (higher = more potent) of -1.11. With TTATTTTGTGATCTGTGTCAAA the sensor-assay potency score (higher = more potent) was -0.837. In the case of TGAAACAGTAGTCTCGGCCAAA, the sensor-assay potency score (higher = more potent) is reported as -1.3. Work on TCGAAGAGCACAGTCCTCCTCC yielded a sensor-assay potency score (higher = more potent) of -0.118. For TGAGATACAGTGTACCAGCAGC, the sensor-assay potency score (higher = more potent) was -0.892. For TTCGTGTTTGGAATCACGCTGA, the sensor-assay potency score (higher = more potent) was 0.52. For TTTGCTGAGCCGATCTACCAAC, the sensor-assay potency score (higher = more potent) was -1.14. Sequence TTGAACAGGATTACTGGGCAGA has a sensor-assay potency score (higher = more potent) of -0.111.
